Experimental data from PubChem BioAssay AID1159580 (chemical genetic matrix, 2015).
Where “and” joins values, the source holds several entries; their conditions need not be identical. Identical values can stand only once. Among all 5,500 compounds or so, about 2,000 (36%) were called active. Roughly 18% stayed inconclusive and do not appear here. No stated cut-off is given here; in the data, active means normalized growth mostly below about 0.91 (no sharp cut-off); inconclusive means no clear call, values can overlap the other calls; inactive means mostly above about 0.92. Some of the results follow.

Assay: chemical genetic growth profiling, strain panel (AID 1159580);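 further: tested at 20 µM; growth read once vehicle control cultures reached saturation at 30 °C; 1 = growth at the plate median or of vehicle wells; lower values mean less growth of the strain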
Conditions: S. cerevisiae deletion strains, growth OD

Measured: normalized growth

CC1(C)O[C@@H]2CC3C4C[C@H](F)C5=CC(=O)C=CC5(C)C4C(O)CC3(C)[C@]2(C(=O)CO)O1 (stereo partly drawn)
inactive: locus YAL013W, strain DEP1, hits give low values 1.02 | locus YAL021C, strain ccr4, hits give low values 1 | locus YAL026C, strain drs2, hits give low values 0.993 | locus YAL030W, strain snc1, hits give low values 0.992 | locus YBL061C, strain skt5, hits give low values 0.979 | locus YBR009C, strain hhf1, hits give low values 1.01 | locus YBR021W, strain FUR4, hits give low values 1.02 | locus YBR023C, strain chs3, hits give low values 0.987 | locus YBR171W, strain sec66, hits give low values 0.985 | locus YBR229C, strain ROT2, hits give low values 1.02 | locus YBR231C, strain swc5, hits give low values 1 | locus YBR279W, strain paf1, hits give low values 0.976 | locus YCL011C, strain gbp2, hits give low values 0.982 | locus YCL016C, strain dcc1, hits give low values 0.96 | locus YCL029C, strain bik1, hits give low values 0.989 | locus YCL069W, strain vba3, hits give low values 0.995 | locus YCR088W, strain abp1, hits give low values 0.992 | locus YDL005C, strain med2, hits give low values 0.973 | locus YDL035C, strain GPR1, hits give low values 1.02 | locus YDL040C, strain nat1, hits give low values 0.983 | locus YDL074C, strain BRE1, hits give low values 1.04 | locus YDL101C, strain DUN1, hits give low values 1.02 | locus YDL134C, strain PPH21, hits give low values 1.02 | locus YDL185W, strain tfp1, hits give low values 0.991 | locus YDL192W, strain arf1, hits give low values 1.01 | locus YDR001C, strain nth1, hits give low values 0.983 | locus YDR069C, strain doa4, hits give low values 1 | locus YDR101C, strain arx1, hits give low values 1 | locus YDR137W, strain rgp1, hits give low values 1 | locus YDR159W, strain sac3, hits give low values 0.982 | locus YDR162C, strain NBP2, hits give low values 1.01 | locus YDR195W, strain ref2 0.997 | locus YDR297W, strain sur2, hits give low values 1 | locus YDR318W, strain mcm21, hits give low values 0.996 | locus YDR334W, strain swr1, hits give low values 0.985 | locus YDR335W, strain msn5, hits give low values 0.975 | locus YDR388W, hits give low values 0.99 | locus YDR392W, strain spt3, hits give low values 0.917 | locus YDR502C, strain sam2, hits give low values 0.991 | locus YEL003W, strain gim4, hits give low values 1.02 | locus YEL037C, strain rad23, hits give low values 0.979 | locus YEL061C, strain CIN8 (second series), hits give low values 0.987 | locus YEL061C, strain CIN8, hits give low values 1.01 | locus YER015W, strain faa2, hits give low values 0.996 | locus YER016W, strain bim1, hits give low values 0.971 | locus YER110C, hits give low values 0.988 | locus YER111C, strain swi4, hits give low values 0.975 | locus YER155C, strain BEM2 (second series), hits give low values 1.01 | locus YER155C, strain BEM2, hits give low values 1.01 | locus YER167W, strain BCK2, hits give low values 1.01 | locus YFR010W, strain ubp6, hits give low values 1.01 | locus YGL078C, strain dbp3, hits give low values 0.979 | locus YGL086W, strain mad1, hits give low values 1.01 | locus YGL167C, strain pmr1, hits give low values 0.996 | locus YGL173C, strain kem1, hits give low values 1 | locus YGL227W, strain vid30, hits give low values 0.988 | locus YGL240W, strain doc1, hits give low values 1.02 | locus YGL248W, strain PDE1, hits give low values 1.03 | locus YGL253W, strain hxk2, hits give low values 0.959 | locus YGR135W, strain pre9, hits give low values 0.98 | locus YGR252W, strain gcn5, hits give low values 0.984 | locus YHR013C, strain ard1, hits give low values 0.957 | locus YHR027C, strain rpn1, hits give low values 0.99 | locus YHR030C, strain SLT2, hits give low values 1.01 and 1.02 | locus YHR079C, strain IRE1 (second series), hits give low values 0.99 | locus YHR079C, strain IRE1, hits give low values 1.02 | locus YHR094C, strain hxt1, hits give low values 0.98 | locus YHR129C, strain ARP1, hits give low values 1.02 | locus YHR142W, strain chs7, hits give low values 0.941 | locus YHR200W, strain rpn10, hits give low values 0.998 | locus YIL066C, strain RNR3, hits give low values 1.02 | locus YIL073C, strain SPO22, hits give low values 0.999 | locus YIL125W, strain kgd1, hits give low values 0.99 | locus YIR030C, strain dcg1, hits give low values 0.998 | locus YJL092W, strain hpr5, hits give low values 1 | locus YJL095W, strain BCK1 (second series), hits give low values 0.978 | locus YJL095W, strain BCK1, hits give low values 1.04 and 1.03 | locus YJL115W, strain asf1, hits give low values 0.974 | locus YJL129C, strain trk1, hits give low values 0.953 | locus YJL134W, strain LCB3, hits give low values 1.01 | locus YJL154C, strain vps35, hits give low values 0.976 | locus YJL164C, strain tpk1, hits give low values 0.972 | locus YJL166W, strain qcr8, hits give low values 1.02 | locus YJL168C, strain set2, hits give low values 0.993 | locus YJL187C, strain SWE1 (second series), hits give low values 1.02 | locus YJR043C, strain POL32, hits give low values 1.02 | locus YJR066W, strain TOR1, hits give low values 0.954 | locus YJR075W, strain HOC1, hits give low values 1.03
